According to PubChem BioAssay:

Assay: inhibitors of Sendai virus-induced IRF3 signaling, primary screen, TLR/RLR signaling modifier project, cell-based, Sendai virus stimulus, luciferase, 10K MLSCN set (AID 602276);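 also: firefly luciferase from ISG56 promoter only with Renilla not read in this screen; 0% = Sendai virus plus DMSO and 100% = medium plus DMSO without virus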
Conditions: HEK293 RL24 IRF3 luciferase reporter, at 10 µM, active compounds read high;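 active = inhibition at or above 50% at 10 µM; inactive = inhibition below 50%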

inhibition, inactive:
COc1ccc(C2=NO[C@@H]3C(=O)N(c4cccc(C)c4C)C(=O)[C@H]23)cc1OC -20.9%
CN(C)c1nc(SCCOC(=O)c2ccccc2)nc(N(C)C)n1 8.47%
CCN(CC)c1ccc(-c2c(C#N)c(N)nc(OC)c2C#N)cc1 -0.552%
COc1ccc(CN(CC(=O)NCC2CCCO2)C(=O)CNS(=O)(=O)c2ccc(C)cc2)cc1 (stereo not given) 9.43%
COC(=O)c1sccc1NC(=O)c1csc(C)c1 18.7%
Cc1ccc(C(=O)CC2(O)C(=O)N(C)c3ccc(Br)cc32)c(C)c1 (stereo not given) 15.6%
CC(=O)Nc1c(-c2ccc(F)cc2)nc2ccccn12 11.8%
CCCc1cc(=O)[nH]c(/N=C(\N)Nc2ccccc2)n1 12.3%
O=C(CN1CCCC1)Nc1ccc(NC(=O)Nc2ccccc2)cc1 -33.7%
Cc1ccc(CN2C(=O)CCC2C(=O)NC2CCCC2)cc1 (stereo not given) 12.8%
CSCSC1=C(C#N)C(c2ccc(Cl)cc2)C(C(C)=O)=C(C)N1 (stereo not given) 10.5%
COc1ccc(OC)c(S(=O)(=O)N2c3ccccc3CC2C)c1 (stereo not given) 5.85%
CC(=O)Nc1ccc(OCC(O)Cn2nc(C)nc2C)cc1 (stereo not given) 7.41%
CC(C)C1C2=C(CC(C)(C)CC2=O)ON1c1ccccc1 (stereo not given) 14.4%
O=C(CN1C(=O)C2C3C=CC(C3)C2C1=O)NCc1ccc2c(c1)OCO2 (stereo not given) -4.21%
COc1ccc(C(=O)Nc2ccc(S(=O)(=O)Nc3onc(C)c3C)cc2)cc1 4.94%
Cc1nnc(SCc2ccccc2)n1N 16.3%
O=C(c1ncn[nH]1)N1CCN(c2nc(-c3ccccc3)cs2)CC1 -1.81%
Cc1cc(C)nc(SC2=CS(=O)(=O)c3ccccc32)n1 9.85%
CC(=O)OC1c2ccccc2C(=O)N1c1ccccc1C (stereo not given) 10.3%
CCCCn1c(=O)[nH]c(=O)c2c1nc(COc1ccc(C#N)cc1)n2CCC 10.1%
Cc1ccccc1CSc1nnc(C)c(=O)[nH]1 12.3%
Cc1nc2cc(C(=O)O)ccc2n1-c1ccc(F)cc1F 4.77%
CC(C)[C@H](NC(=O)NC1CCCC1)C(=O)O 5.42%
Cc1ccccc1N1OC2C(=O)N(c3ccc(F)cc3)C(=O)C2C1c1ccccn1 (stereo not given) 10.4%
